The inhibition is the change of the read-out against control, counted positive when it falls.

Structures are written as SMILES. Screen size: about 330,000 compounds; about 4,600 (1.4%) were called active.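 Rule for the calls: active = inhibition of 40% or more at the single tested concentration; inactive = the rest.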 Shown is part of a subset that was picked to be rich in actives.

This test can be described thus: growth inhibitors of isogenic TIM10 control yeast, primary screen, counter-screen for tim10-1 yeast inhibitor project, luminescence, uHTS (AID 463195).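 Note: wild-type TIM10 isogenic control strain grown at permissive 25 °C; 0% = DMSO yeast wells and 100% = minimal medium wells without yeast.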 Conditions: S. cerevisiae TIM10 strain growth, BacTiter-Glo luminescence, 24 h; at 10 µM; hits give high values. (In general: A counterscreen serves to expose hits that act by an unwanted route or on another target.)
As for `CN1CCN(c2ccccc2NC(=O)COc2ccc(C3CCCCC3)cc2)CC1`, the inhibition is 40.4% (active).
For `CCn1nc(C)c(CNC(=O)C2CCC(=O)N(Cc3cccc(F)c3)C2)c1C` (centres undefined) the value was -0.612% (inactive); for `O=C1OCCN1C(=O)[C@H]1[C@H](c2ccc(F)cc2)C(c2ccccc2)=NN1c1ccc(Br)cc1`, 16.8% (inactive).
As to `O=C(/C=C/c1cccs1)c1cc(Cl)ccc1OC(=O)N1CCOCC1`, the inhibition is 52.9% (active).
For `Cc1cccc(-c2nc3ccc(C(=O)NCCN4CCN(C)CC4)cc3nc2-c2cccc(C)c2)c1` the value was 11.7% (inactive).
To `O=C(NCc1ccccc1Cl)C1CCCO1` (centres undefined) belongs 12.6% (inactive); to `CC(=O)Nc1ccc(S(=O)(=O)NCC(=O)OCc2cc(=O)oc3ccc4ccccc4c23)cc1`, 6.88% (inactive).
For `Cc1ccc(-c2ccc(/C=C(\C#N)C(N)=S)o2)c([N+](=O)[O-])c1` the value was 51.5% (active); for `CCCCCNC(=O)c1cccnc1SCC(=O)Nc1ccccc1OC`, 1.04% (inactive); for `COC(=O)c1cccc(N2C(=O)C3C4C=CC(CC4)C3C2=O)c1` (centres undefined), -2.62% (inactive).
Consider `O=C(Nc1cccc(Cl)c1)OCc1ccccn1`, for which the inhibition was 47.9% (active).
To `CCOC(=O)c1cnc2ccc(F)cc2c1Nc1ccc2c(c1)OCCO2` belongs 37.4% (inactive).
For `Cc1ccc(N2C(=O)c3ccccc3C2(O)c2ncc[nH]2)cc1` (centres undefined) the value was 1.61% (inactive).
For `CCOC(=O)NC(=O)/C(C#N)=C\c1ccccc1` the value was 15.6% (inactive).
On to `CCc1c(C)nc(N)n2c(SCC(=O)NC3CCCCC3)nnc12`, for which the inhibition is -10.7% (inactive).
To `Cc1ccccc1N1CCN(C2CCCN(C(=O)c3ocnc3C)C2)CC1` (centres undefined) belongs -0.332% (inactive); to `COc1ccccc1C1=CC(=O)C[C@H](c2ccc(F)cc2)C1`, -15.1% (inactive).
For `CCn1c(=O)c(=O)n(CC)c2cc(S(=O)(=O)N3CCc4ccccc43)ccc21` the value was 14.7% (inactive); for `CCSc1ccccc1C(=O)NCc1ccc(OC)cc1`, -1.39% (inactive).
On to `C=C1CCN([C@@H](Cc2ccccc2)C(=O)N2CCOCC2)S(=O)(=O)c2ccccc21`, for which the inhibition is 1.68% (inactive).
To `Cc1nc(-c2ccc(Cl)cc2)sc1C1(C)CC(c2ccc(Br)cc2)=NO1` (centres undefined) belongs 7.58% (inactive); to `CC(=C/c1ccccc1)/C=N/NC(=O)c1cc(C)oc1C`, 9.24% (inactive); to `COc1ccc(-c2cn3ccc(C)cc3n2)cc1`, 30.2% (inactive).
For `Cc1oc2c(c1C(=O)N1CCOCC1)C(=O)c1ccccc1C2=O` the value was 46.1% (active).
To `CCOC(=O)CSc1nc(N2CCOCC2)c2c(c1C#N)CC(C(C)C)OC2` (centres undefined) belongs 20% (inactive); to `N#Cc1cccc(CN2CCC(=O)N([C@H](CO)c3ccccc3)CC2)c1`, 12.1% (inactive).
As to `c1ccc(-c2cn3c(n2)CCc2ccc4cccnc4c2-3)cc1`, the inhibition was 43.3% (active).
For `CC(=O)CSc1nnc(CSc2ncccn2)n1C1CCCCC1` the value was 3.42% (inactive); for `Cc1cc(C)nc(SCC(=O)N(C)C)n1`, -9.49% (inactive).

The values above are taken from PubChem BioAssay AID463195 (Sanford-Burnham Center for Chemical Genomics, 2010).
